Data as given in PubChem BioAssay (EPA / NIEHS).
Activity calls are given as the source filed them. Rule for the calls: active = hit-call score of the fitted dose curve at least 0.9, where 1 is the maximum; inactive = score below 0.9.

Experiments:
Conditions in all cases: mRNA level, 48 h; actives raise or lower the signal
[1] = read-out: Alpha-fetoprotein (AFP) gene, AFP (gene 174); assay: LTEA_HepaRG_AFP: Life Technologies and Expression Analysis (LTEA) Assay for Alpha-fetoprotein (AFP) gene using HepaRG (AID 2283472)
Method in brief: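 Human HepaRG cells plated 48 h, then switched to serum-free induction medium and exposed in duplicate for 48 h to 8-point half-log series from 100 uM in 0.5% DMSO. AFP mRNA by qRT-PCR, normalized to ACTB, GAPDH, POLR2A; bidirectional fit versus DMSO.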

BCL2L11 (gene 10018) = assay: LTEA_HepaRG_BCL2L11: Life Technologies and Expression Analysis (LTEA) Assay for Bcl-2 (BCL2L11) gene using HepaRG (AID 2283473)
Method in brief: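 Read-out is BCL2L11 transcript level by qRT-PCR, normalized to three housekeeping genes and fitted bidirectionally against 0.5% DMSO vehicle. HepaRG cells received chemicals for 48 h in serum-free induction medium, 100 uM down in half-log dilutions.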

[2] = read-out: Apolipoprotein A-V (APOA5) gene, APOA5 (gene 116519); assay: LTEA_HepaRG_APOA5: Life Technologies and Expression Analysis (LTEA) Assay for Apolipoprotein A-V (APOA5) gene using HepaRG (AID 2283474)
Method in brief: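 Readout is APOA5 transcript level by qRT-PCR on Fluidigm dynamic arrays, normalized to three housekeeping genes. HepaRG cultures received chemicals for 48 h at up to 100 uM (half-log steps, 0.5% DMSO), with gain or loss scored relative to DMSO.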

[3] = read-out: Apoptosis regulator Bcl-2 (Homo sapiens) (UniProt P10415); assay: LTEA_HepaRG_BCL2: Life Technologies and Expression Analysis (LTEA) Assay for Bcl-2 gene using HepaRG (AID 2283475)
Method in brief: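 Differentiated HepaRG cells in serum-free induction medium were exposed for 48 h to eight half-log concentrations up to 100 uM in 0.5% DMSO, in duplicate. BCL2 mRNA was quantified by TaqMan qRT-PCR normalised to ACTB, GAPDH and POLR2A, with bidirectional fitting versus DMSO.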

[4] = read-out: Bcl-2 (BID) gene, BID (gene 637); assay: LTEA_HepaRG_BID: Life Technologies and Expression Analysis (LTEA) Assay for Bcl-2 (BID) gene using HepaRG (AID 2283476)
Method in brief: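 Differentiated HepaRG cells in serum-free induction medium were exposed in duplicate for 48 h to eight half-log concentrations up to 100 uM in 0.5% DMSO. BID mRNA was quantified by qRT-PCR, normalized to ACTB, GAPDH and POLR2A.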

Caspase-3 (Homo sapiens) = Caspase-3 (Homo sapiens) (UniProt P42574); assay: LTEA_HepaRG_CASP3: Life Technologies and Expression Analysis (LTEA) Assay for cysteine-aspartic acid protease (CASP3) using HepaRG (AID 2283477)
Method in brief: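 Read-out is CASP3 mRNA level by TaqMan qRT-PCR in human HepaRG cells after 48 h chemical exposure. Eight half-log concentrations topping at 100 uM were tested in 0.5% DMSO; gain or loss was fitted relative to DMSO.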

[5] = read-out: Cytochrome P450 (CYP1A2), CYP1A2 (gene 1544); assay: LTEA_HepaRG_CYP1A2: Life Technologies and Expression Analysis (LTEA) Assay for Cytochrome P450 (CYP1A2) using HepaRG (AID 2283479)
Method in brief: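 CYP1A2 transcript induction or loss, quantified by Fluidigm qRT-PCR against three housekeeping genes, was fitted bidirectionally against 0.5% DMSO controls. Human HepaRG cells received eight half-log concentrations from 100 uM over 48 h.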

[6] = read-out: cysteine-aspartic acid protease (CASP8), CASP8 (gene 841); assay: LTEA_HepaRG_CASP8: Life Technologies and Expression Analysis (LTEA) Assay for cysteine-aspartic acid protease (CASP8) using HepaRG (AID 2283480)
Method in brief: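 Differentiated human HepaRG cells, plated 48 h then switched to serum-free induction medium, were exposed in duplicate for 48 h to 8 half-log concentrations up to 100 uM in 0.5% DMSO. CASP8 mRNA was quantified by qRT-PCR, normalized to ACTB/GAPDH/POLR2A.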

[7] = read-out: Cytochrome P450 2C19 (Homo sapiens) (UniProt P33261); assay: LTEA_HepaRG_CYP2C19: Life Technologies and Expression Analysis (LTEA) Assay for CYP2C19 using HepaRG (AID 2283482)
Method in brief: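 Transcript levels of CYP2C19 were quantified by qRT-PCR after HepaRG cells were treated for 48 hours with test chemicals up to 100 uM (eight half-log concentrations, 0.5% DMSO vehicle). Gain or loss of signal was fitted relative to DMSO.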

CYP2C8 (gene 1558) = assay: LTEA_HepaRG_CYP2C8: Life Technologies and Expression Analysis (LTEA) Assay for CYP2C8 using HepaRG (AID 2283483)
Method in brief: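 Differentiated human HepaRG cells were exposed for 48 h in serum-free induction medium to eight half-log concentrations up to 100 uM in 0.5% DMSO, in duplicate. CYP2C8 mRNA was measured by TaqMan qRT-PCR, normalized to ACTB, GAPDH and POLR2A, and fitted bidirectionally against DMSO.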

CYP2C9 (gene 1559) = assay: LTEA_HepaRG_CYP2C9: Life Technologies and Expression Analysis (LTEA) Assay for CYP2C9 using HepaRG (AID 2283484)
Method in brief: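 Differentiated human HepaRG cells were exposed 48 h in serum-free induction medium to eight half-log concentrations up to 100 uM in 0.5% DMSO. CYP2C9 mRNA was measured by qRT-PCR, normalized to ACTB, GAPDH and POLR2A, and fitted bidirectionally against DMSO.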

CYP2E1 (gene 1571) = assay: LTEA_HepaRG_CYP2E1: Life Technologies and Expression Analysis (LTEA) Assay for CYP2E1 using HepaRG (AID 2283485)
Method in brief: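 HepaRG cells in serum-free induction medium exposed 48 h to test chemicals, 8 half-log concentrations up to 100 uM in 0.5% DMSO, duplicate. CYP2E1 mRNA by qRT-PCR, normalized to ACTB, GAPDH, POLR2A; bidirectional fit versus DMSO.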

CYP4A11 (gene 1579) = assay: LTEA_HepaRG_CYP4A11: Life Technologies and Expression Analysis (LTEA) Assay for CYP4A11 using HepaRG (AID 2283486)
Method in brief: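 HepaRG, 48 h chem exposure, 8 conc (100 uM top, half-log), 0.5% DMSO vehicle; qRT-PCR readout, housekeeping-gene normalized; bidirectional curve fit vs DMSO baseline.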

[8] = read-out: Cytochrome P450 3A4 (Homo sapiens) (UniProt P08684); assay: LTEA_HepaRG_CYP3A4: Life Technologies and Expression Analysis (LTEA) Assay for CYP3A4 using HepaRG (AID 2283487)
Method in brief: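 In a human hepatic line (HepaRG), duplicate wells were treated 48 h with up to 100 uM chemical in half-log dilutions. Endpoint: CYP3A4 mRNA induction or loss relative to 0.5% DMSO vehicle, by qRT-PCR.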

[9] = read-out: Pro-epidermal growth factor (Homo sapiens) (UniProt P01133); assay: LTEA_HepaRG_EGF: Life Technologies and Expression Analysis (LTEA) Assay for Epidermal growth factor (EGF) using HepaRG (AID 2283489)
Method in brief: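 HepaRG, 48 h dosing, 100 uM top, half-log x8, 0.5% DMSO. Readout: TaqMan qRT-PCR (Fluidigm array), housekeeping-normalized. Gain or loss of signal fit vs DMSO.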

[10] = read-out: Ezrin (EZR), EZR (gene 7430); assay: LTEA_HepaRG_EZR: Life Technologies and Expression Analysis (LTEA) Assay for Ezrin (EZR) using HepaRG (AID 2283491)
Method in brief: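 Gain or loss of EZR mRNA is scored relative to 0.5% DMSO in human HepaRG cultures treated 48 h with test chemicals in duplicate, eight half-log concentrations from 100 uM.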

[11] = read-out: Cytochrome P450 (CYP24A1), CYP24A1 (gene 1591); assay: LTEA_HepaRG_CYP24A1: Life Technologies and Expression Analysis (LTEA) Assay for Cytochrome P450 (CYP24A1) using HepaRG (AID 2283478)
Method in brief: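 HepaRG, 48 h chemical exposure, 8-pt half-log CRC from 100 uM, 0.5% DMSO vehicle, duplicates. Endpoint: CYP24A1 mRNA by Fluidigm TaqMan qRT-PCR, normalized ACTB/GAPDH/POLR2A; gain/loss fit vs DMSO.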

[12] = read-out: DNA damage-inducible transcript 3 (DDIT3), DDIT3 (gene 1649); assay: LTEA_HepaRG_DDIT3: Life Technologies and Expression Analysis (LTEA) Assay for DNA damage-inducible transcript 3 (DDIT3) using HepaRG (AID 2283488)
Method in brief: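 Differentiated human HepaRG cells in serum-free induction medium were exposed in duplicate for 48 h to 8 concentrations (top 100 uM, half-log steps, 0.5% DMSO). DDIT3 mRNA measured by TaqMan qRT-PCR, normalized to ACTB/GAPDH/POLR2A; bidirectional fit versus DMSO.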

[13] = read-out: Early growth response protein 1 (EGR1) transcription factor, EGR1 (gene 1958); assay: LTEA_HepaRG_EGR1: Life Technologies and Expression Analysis (LTEA) Assay for Early growth response protein 1 (EGR1) transcription factor using HepaRG (AID 2283490)
Method in brief: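 Differentiated human HepaRG cells in serum-free induction medium were exposed in duplicate for 48 h to eight concentrations (top 100 uM, half-log steps) in 0.5% DMSO. EGR1 mRNA was quantified by qRT-PCR, normalized to ACTB, GAPDH and POLR2A, and fitted bidirectionally versus DMSO.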

[14] = read-out: Cytochrome P450 (CYP2B6), CYP2B6 (gene 1555); assay: LTEA_HepaRG_CYP2B6: Life Technologies and Expression Analysis (LTEA) Assay for Cytochrome P450 (CYP2B6) using HepaRG (AID 2283481)
Method in brief: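 HepaRG cells plated 48 h, switched to serum-free induction medium, then dosed 48 h (8 points, half-log from 100 uM, 0.5% DMSO). RNA isolated; CYP2B6 expression measured by qRT-PCR; gain or loss fitted relative to DMSO.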

Measured: AC50

Chain of Apoptosis regulator Bcl-2 (Homo sapiens) (P10415 whole entry, looked up): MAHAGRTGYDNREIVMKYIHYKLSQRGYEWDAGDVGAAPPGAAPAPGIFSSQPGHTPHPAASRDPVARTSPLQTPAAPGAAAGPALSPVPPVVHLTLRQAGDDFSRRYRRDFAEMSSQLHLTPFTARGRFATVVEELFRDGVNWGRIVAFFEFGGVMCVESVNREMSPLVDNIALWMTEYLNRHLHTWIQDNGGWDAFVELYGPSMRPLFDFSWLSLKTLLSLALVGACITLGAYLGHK
Chain of Caspase-3 (Homo sapiens) (P42574 whole entry, looked up): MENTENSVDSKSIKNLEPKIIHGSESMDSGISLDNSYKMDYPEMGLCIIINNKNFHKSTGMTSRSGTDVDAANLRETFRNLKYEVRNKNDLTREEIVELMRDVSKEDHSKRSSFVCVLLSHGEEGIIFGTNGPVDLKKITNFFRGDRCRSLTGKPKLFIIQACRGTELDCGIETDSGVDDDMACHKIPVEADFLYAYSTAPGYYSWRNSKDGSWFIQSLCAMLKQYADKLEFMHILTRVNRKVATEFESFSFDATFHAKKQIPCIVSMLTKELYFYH
Chain of Cytochrome P450 3A4 (Homo sapiens) (P08684 whole entry, looked up): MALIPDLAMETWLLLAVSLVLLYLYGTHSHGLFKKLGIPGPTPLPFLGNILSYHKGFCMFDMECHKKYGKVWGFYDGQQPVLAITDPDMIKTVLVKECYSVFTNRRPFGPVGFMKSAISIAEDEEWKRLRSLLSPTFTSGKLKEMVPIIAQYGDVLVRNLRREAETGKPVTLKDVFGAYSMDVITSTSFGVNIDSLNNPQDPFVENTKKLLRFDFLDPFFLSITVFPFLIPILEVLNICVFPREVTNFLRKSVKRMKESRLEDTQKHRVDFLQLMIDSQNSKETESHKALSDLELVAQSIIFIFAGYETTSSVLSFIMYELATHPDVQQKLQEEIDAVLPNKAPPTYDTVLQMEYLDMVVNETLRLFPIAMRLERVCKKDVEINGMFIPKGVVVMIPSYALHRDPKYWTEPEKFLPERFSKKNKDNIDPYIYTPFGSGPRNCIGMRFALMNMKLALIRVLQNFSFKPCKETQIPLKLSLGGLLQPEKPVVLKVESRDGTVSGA
Chain of Cytochrome P450 2C19 (Homo sapiens) (P33261 whole entry, looked up): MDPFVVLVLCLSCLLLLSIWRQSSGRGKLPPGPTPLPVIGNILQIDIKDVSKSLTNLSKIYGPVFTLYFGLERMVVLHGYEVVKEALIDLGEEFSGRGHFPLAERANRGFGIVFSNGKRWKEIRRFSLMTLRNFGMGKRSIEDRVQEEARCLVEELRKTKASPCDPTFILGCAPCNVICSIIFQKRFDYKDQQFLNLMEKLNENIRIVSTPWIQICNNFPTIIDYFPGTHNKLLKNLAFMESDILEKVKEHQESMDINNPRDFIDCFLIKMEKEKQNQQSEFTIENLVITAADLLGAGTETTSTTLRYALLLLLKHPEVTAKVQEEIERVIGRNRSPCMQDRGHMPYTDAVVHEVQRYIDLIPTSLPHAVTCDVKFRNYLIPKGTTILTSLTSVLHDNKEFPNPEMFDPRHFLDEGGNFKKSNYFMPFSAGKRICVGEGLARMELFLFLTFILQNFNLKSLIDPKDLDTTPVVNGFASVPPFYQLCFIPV

CN(C)C(=O)Nc1ccc(Cl)cc1
active: [5] 55 µM | CYP2E1 (gene 1571) 50 µM
not listed: [11] | [12] | [13] | [14]
inactive: all other assays above

CCOc1cccc(C2(N3CCN(c4ccccc4)CC3)CCC(C)CC2)c1 (stereo not drawn)
active: [5] 16.6 µM
not listed: [3] | [14]
inactive: all other assays above

O=C(N[C@H](c1ccccc1)[C@@H]1CN2CCC1CC2)c1c(Cl)ccc(C(F)(F)F)c1Cl
active: [1] 22.8 µM | BCL2L11 (gene 10018) 11.3 µM | [2] 72.6 µM | Caspase-3 (Homo sapiens) 70 µM | [5] 84.6 µM | [6] 73.7 µM | CYP2C9 (gene 1559) 69.5 µM | CYP2E1 (gene 1571) 44.5 µM | CYP4A11 (gene 1579) 35.4 µM | [8] 81.2 µM | [9] 73.1 µM | [13] 87.5 µM | [10] 2.42 µM
inactive: [3] | [4] | CYP2C8 (gene 1558)

CC(C)(C)OOC(C)(C)CCC(C)(C)OOC(C)(C)C
not listed: [4] | Caspase-3 (Homo sapiens) | [6] | [7] | [12] | [14]
inactive: all other assays above

CCCCCCCCCCCCCN1CC(C)OC(C)C1 (stereo not drawn)
active: [5] 50 µM
not listed: [3] | [11] | [13]
inactive: all other assays above

CC(C)(C)OOC(=O)c1ccccc1
not listed: [3] | [7] | [11] | [13]
inactive: all other assays above

COc1cc(C=O)cc2c1[C@H](COC(N)=O)[C@]1(OC(C)=O)ON2C[C@H]2[C@@H]1N2C(C)=O
active: [1] 0.95 µM | BCL2L11 (gene 10018) 1.29 µM | [2] 0.316 µM | [6] 3.89 µM | [7] 0.804 µM | CYP2C8 (gene 1558) 0.5 µM | CYP2C9 (gene 1559) 24.2 µM | CYP4A11 (gene 1579) 0.5 µM
inactive: [4] | Caspase-3 (Homo sapiens) | [11] | [5] | CYP2E1 (gene 1571) | [8] | [9] | [10]

CN(C)c1ccc(C(=O)c2ccc(N(C)C)cc2)cc1
active: [1] 50 µM | [5] 12.1 µM | [14] 12.2 µM | CYP2E1 (gene 1571) 50 µM | CYP4A11 (gene 1579) 50 µM
not listed: [3] | [7] | [8] | [11] | [13]
inactive: all other assays above
